RECQ1 inh = qHTS Assay for Inhibitors of RecQ-Like Dna Helicase 1 (RECQ1). ATP-dependent DNA helicase Q1 (Homo sapiens), P46063. RECQ1 DNA unwinding, red fluorescence kinetic read. actives 0.54% (n = 240,000). Potency, µM (top dose mostly 57.3 µM), for the others: at the highest dose activity, negative = inhibition, usual class: inhibitors;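 further: plate controls were vehicle for no effect and no enzyme for full effect; nearly all actives have a fitted effect of over 30% in size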
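50 nM RECQ1T1 preincubated 15 min with compound in Tris pH 8.0 buffer with MgCl2, DTT, Tween-20 and 2.5 ug/ml poly(dI-dC); started with 200 nM TAMRA/BHQ-2 forked duplex and 2 mM ATP. Unwinding read as fluorescence (525/598 nm), two reads 2 h apart.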
BLM inh = qHTS Assay for Inhibitors of Bloom's syndrome helicase (BLM). RecQ-like DNA helicase BLM (Homo sapiens), P54132. recombinant BLM DNA unwinding, fluorescence dequenching. Potency, µM (doses to about 56.1 µM), for the others: at the top dose activity change, negative = inhibition, most hits filed as inhibitors. actives 0.2% (n = 350,000);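 further: plate controls were vehicle for no effect and no enzyme for full effect; nearly all actives have a fitted effect of over 35% in size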
TDP1 inh = qHTS Assay for Inhibitors of Tyrosyl-DNA Phosphodiesterase (TDP1); actives 0.28% (n = 350,000); Potency, µM (top dose mostly 130 µM), without a hit: top-dose activity change, negative = inhibition, usual class: inhibitors; recombinant TDP1, AlphaScreen DNA substrate cleavage; Tyrosyl-DNA phosphodiesterase 1 (Homo sapiens), Q9NUW8; further: nearly all actives have a fitted effect of over 40% in size
Target sequence (Q9NUW8 whole entry, looked up): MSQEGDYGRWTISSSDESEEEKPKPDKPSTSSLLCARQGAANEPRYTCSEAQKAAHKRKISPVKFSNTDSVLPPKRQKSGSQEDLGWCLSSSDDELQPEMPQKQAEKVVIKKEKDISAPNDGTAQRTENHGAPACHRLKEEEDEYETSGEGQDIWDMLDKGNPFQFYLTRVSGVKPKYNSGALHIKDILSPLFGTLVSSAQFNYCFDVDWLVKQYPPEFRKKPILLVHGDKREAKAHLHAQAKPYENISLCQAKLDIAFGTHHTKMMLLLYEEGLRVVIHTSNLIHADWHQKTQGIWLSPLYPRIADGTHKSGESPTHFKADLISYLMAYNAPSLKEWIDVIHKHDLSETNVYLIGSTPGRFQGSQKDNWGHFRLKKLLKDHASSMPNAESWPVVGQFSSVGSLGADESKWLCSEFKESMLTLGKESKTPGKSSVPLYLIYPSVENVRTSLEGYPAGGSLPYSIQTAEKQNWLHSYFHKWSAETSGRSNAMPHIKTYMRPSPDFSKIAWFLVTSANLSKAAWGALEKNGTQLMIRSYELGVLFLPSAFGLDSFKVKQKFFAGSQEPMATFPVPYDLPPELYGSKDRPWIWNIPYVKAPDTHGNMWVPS
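Here, a 5' biotin and 3' phosphotyrosine-FITC DNA oligonucleotide reports Tdp1 activity: intact substrate bridges AlphaScreen beads, while cleavage leaves a 3' phosphate and drops signal. All incubations at room temperature.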
KDM4E inh = qHTS Assay for Inhibitors of Human Jumonji Domain Containing 2E (JMJD2E) | JMJD2E catalytic domain, FDH-coupled NADH fluorescence (FDH is formaldehyde dehydrogenase) | Potency, µM (titrated, usually from 57.1 µM), inactives show at the highest dose activity change, negative = inhibition, actives largely listed as inhibitors | actives 1.6% (n = 230,000) | AID 2147, 2009; active means well fitted inhibition curve with a large enough effect, not every such curve was filed as active; inconclusive means small, poorly fitted or top-dose-only effect, or another doubt; inactive means no such curve, though single readings can be large or run the other way;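 further: 0% = wells with enzyme and -100% = buffer wells without enzyme; nearly all actives have a fitted effect of over 50% in size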
APEX1 inh = qHTS Assay for Inhibitors of the Human Apurinic/apyrimidinic Endonuclease 1 (APE1). actives 0.35% (n = 350,000). Potency, µM (series often up to 65.8 µM), for inactives: at the top dose activity change, negative = inhibition, most hits filed as inhibitors. DNA repair nuclease/redox regulator APEX1 (Homo sapiens), P27695. AID 2517, 2012. recombinant APE1, TAMRA/BHQ-2 abasic DNA cleavage fluorescence;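 further: plate controls were vehicle for no effect and reference inhibitor for full effect; nearly all actives have a fitted effect of over 55% in size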
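Measures dequenching upon AP-site incision of a 5'-TAMRA/3'-BHQ-2 THF-containing duplex, 50 nM; human APE1 0.75 nM after 15 min room-temperature exposure to compound; kinetic three-point read at one-minute spacing.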
L3MBTL1 inh = qHTS Assay for the Inhibitors of L3MBTL1. actives 0.66% (n = 230,000). Lethal(3)malignant brain tumor-like protein 1 (Homo sapiens), Q9Y468. AlphaScreen L3MBTL1–H3K9me1 peptide binding. Potency, µM (highest dose often 57.1 µM), for inactives: top-dose activity, negative = inhibition, most hits filed as inhibitors; further: nearly all actives have a fitted effect of over 60% in size
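AlphaScreen proximity signal between nickel-chelate acceptor and streptavidin donor beads (final 10 ug/mL) reports binding of 50 nM L3MBTL1 to 75 nM biotin-H3 K9me1 peptide; complex incubated with compounds 30 min at room temperature; cefsulodin titration as control.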
An asterisk follows results filed as active; ! = not confirmed by another sample; [ ] = another dose, or the depositor's remark. The entries come from a sample that favours hits as a whole. Unless noted, the call rests on the fitted dose curve; in most records, active means well fitted curve in the direction sought with a large enough effect; inconclusive means small, poorly fitted or top-dose-only effect, or another doubt; inactive means no such curve, though single readings can be large; an effect the other way counts as inactive or inconclusive. Unless noted, on the % scale 0 is the no-effect control and ±100 the full control effect; potency means the concentration at half of the fitted maximal effect.

How did C#Cc1cccc2c1c(C(=O)c1ccc(Cn3c(C)nc4cnccc43)c(F)c1)cn2C(=O)N(C)C do in these assays?
RECQ1 inh: -6.9%; BLM inh: 2.8%; TDP1 inh: 11.5%; APEX1 inh: 0.9%

What do the screens show for `N#CSCSC#N`?
RECQ1 inh: -10.2%; TDP1 inh: 16.1%; APEX1 inh: inconclusive

How did NCC(O)c1cccc(O)c1 (stereo unspecified) do in these assays?
BLM inh: 1.9%

How did C[C@@]12C(=O)OC(=O)[C@]1(C)[C@H]1CC[C@@H]2O1 do in these assays?
RECQ1 inh: inactive; BLM inh: 1.7%[21.4 µM]; TDP1 inh: 12.3%[21 µM]; KDM4E inh: 7.1%[25.5 µM]

Results for O=C(Cl)c1ccccc1F ?
RECQ1 inh: 1.3%; TDP1 inh: -6.5%; APEX1 inh: -4.8%

What do the screens show for `Cc1ccccc1-n1c(O)c(C(c2ccncc2)c2c(O)n(-c3ccccc3C)c(=O)[nH]c2=O)c(=O)[nH]c1=O`?
RECQ1 inh: -4.3%; BLM inh: -1.8%; TDP1 inh: -0.6%; KDM4E inh: 17.8µM*; APEX1 inh: -6.8%

How did Cl.Cl.Cl.Cl.Cl.Cl.N.N.N.N.NNNNN.NNNNN.O.O.[Ru].[Ru].[Ru] do in these assays?
RECQ1 inh: 12.6µM*; BLM inh: 25.1µM*; TDP1 inh: 20.2%; KDM4E inh: 31.6µM*; APEX1 inh: -3.2%

What do the screens show for `C=CCN1CC[C@]23CCCC[C@H]2[C@H]1Cc1ccc(O)cc13`?
APEX1 inh: -5.6%

Results for CN(C)C1CSSSC1 ?
RECQ1 inh: 11.4%; BLM inh: 2.0%; TDP1 inh: 17.4%; APEX1 inh: 0.9%

Results for COc1cc2c(cc1O)C[C@H]1NCCc3cc4c(c-2c31)OCO4 ?
RECQ1 inh: -8.5%; BLM inh: 8.8%; TDP1 inh: 3.9%; KDM4E inh: inconclusive; APEX1 inh: inconclusive; L3MBTL1 inh: 35.5µM*

How did CN1CC[C@@]2(C)c3cc(O)ccc3N(C)C12 (stereo partly specified) do in these assays?
RECQ1 inh: -2.1%; TDP1 inh: -3.6%[56.1 µM]; KDM4E inh: 5.01µM*; APEX1 inh: inconclusive

What do the screens show for `NNCc1cccc(O)c1`?
RECQ1 inh: -8.6%; BLM inh: 3.2%; TDP1 inh: -12.3%[56.1 µM]; KDM4E inh: 22.4µM*!; APEX1 inh: -11.4%

How did [O]=[Cr](=[O])([OH])[O][Cr](=[O])(=[O])[OH] do in these assays?
RECQ1 inh: 12.6µM*; BLM inh: 1µM*; TDP1 inh: 6.31µM*!; APEX1 inh: 25.1µM*!

How did CN1CC[C@]2(C)c3cc(O)ccc3N(C)[C@@H]12 do in these assays?
RECQ1 inh: inactive; BLM inh: -10.8%[21.4 µM]; TDP1 inh: 12.3%[21 µM]; KDM4E inh: 2.24µM*; APEX1 inh: -1.3%[21 µM]

How did O=NN(c1ccccc1)c1ccccc1 do in these assays?
RECQ1 inh: -16.9%; TDP1 inh: 8.7%; APEX1 inh: -1.4%

What do the screens show for `Clc1ccc(C(Cl)(Cl)Cl)cc1Cl`?
RECQ1 inh: 11.7%; TDP1 inh: -0.3%; APEX1 inh: 2.2%

How did CC(C)C[C@H](CN)CC(=O)O do in these assays?
APEX1 inh: 11.9%

How did C=CCN1CC[C@]23CCCCC2[C@H]1Cc1ccc(O)cc13 (stereo partly specified) do in these assays?
RECQ1 inh: 0.2%; BLM inh: 44.5%; TDP1 inh: 6.3%[56.1 µM]; KDM4E inh: -0.5%; APEX1 inh: 1.0%

Bioassay records (PubChem BioAssay)
